Source: PubChem BioAssay
Active and inactive are the calls of the source.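 Rule for the calls, unless noted: active = inhibition of the reporter signal at or above 50%; inactive = inhibition below 50%.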

Key:
[1] = inhibitors of TNFa-induced NFkB p65 translocation, primary screen, imaging, HUVEC, MLSMR starter and 10KST1 sets (AID 438;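 active = inhibition above 20% together with a positive visual image hit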;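 note: compound added about 3h40 before a 20 min TNFalpha stimulation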;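 for inhibition: signal is the nuclear over cytoplasmic p65 intensity ratio per well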); details: HUVEC TNFa-induced p65 nuclear translocation; cell count: measured here: nuclei count (cytotoxicity indicator), at 2.08 µM; inhibition: at 2 µM, stronger effect = higher value, 0% TNFa-plus-vehicle, 100% no-TNFa wells
[2] = reduction of polyQ htt aggregates in cells – imaging, exon1htt(103Q)mCFP cells, high-content imaging, primary screen (AID 483;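 active = visual image review flags a hit and inhibition of aggregation exceeds 20%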;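 note: compound exposure lasted 3 days before fixation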;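 for nuclei count: percent of the per-plate median nuclei count of sample wells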); details: exon1htt(103Q)mCFP cell line, aggregate imaging, at 2 µM; inhibition of aggregation: stronger effect = higher value; nuclei count: measured here: cell count, toxicity
[3] = endothelial E-selectin expression blockers – imaging, HUVEC, immunofluorescence, MLSMR starter and 10KST1 sets, primary screen (AID 487;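 active = visually confirmed hit in the image check and inhibition above 20%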;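 for inhibition: signal is fraction of cell area covered by stained E-selectin grains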;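 for nuclei count: 100% = median nuclei count of all wells on the same plate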); details: HUVEC TNFalpha-induced E-selectin immunofluorescence imaging, at 2 µM; inhibition: stronger effect = higher value; nuclei count: measured here: cell number, toxicity
[4] = target: Voltage-gated potassium channel subunit beta-2 (Rattus norvegicus) (UniProt P62483); experiment: inhibitors of rat Kvbeta2 reductase activity – biochemical, NADPH fluorescence, primary screen (AID 622;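 active = fluorescence slope higher than the sample average by over 3 SD, cut at about -0.22 in these data, passing the limit was not always enough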;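 note: slope of raw intensity against log time taken from 70 to 1610 s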); details: recombinant KvBeta, 4-cyanobenzaldehyde reduction, at 10 µM, stronger effect = higher value
[5] = target: Voltage-gated potassium channel subunit beta-2 (Rattus norvegicus) (UniProt P62483); experiment: enhancers of rat Kvbeta2 NADPH turnover – biochemical, NADPH fluorescence, primary screen (AID 623;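 active = NADPH fluorescence slope more negative than the mean of all samples by about 3 SD, 99.7% confidence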;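 note: fluorescence intensity change per second fitted from 20 to 320 s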); details: Recombinant KvBeta, NADPH fluorescence decrease slope, 10 min; at 10 µM; stronger effect = lower value
[6] = target: Alpha-2C adrenergic receptor (Homo sapiens) (UniProt P18825); experiment: compounds altering alpha2C-coupled GIRK flux – cell-based, HEK293 alpha2C/GIRK1/2, thallium flux, primary screen (AID 624;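 active = fluorescence slope after compound addition differing from the mean of all screened samples at 99.7% confidence, in either direction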;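 note: slope of fluorescence ratio to pre-addition baseline per second over 15 to 24 s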); details: thallium flux BTC fluorescence, at 10 µM, actives lie on both sides
[7] = blockers of RIG-like receptor reporter activation – cell-based, Sendai virus stimulus, luciferase, 10K MLSCN set, TLR/RLR signaling modifier project, primary screen (AID 602276;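 active = inhibition at or above 50% at 10 µM; inactive = inhibition below 50%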;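 note: firefly luciferase from ISG56 promoter only with Renilla not read in this screen; 0% = Sendai virus plus DMSO and 100% = medium plus DMSO without virus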); details: HEK293 RL24 IRF3 luciferase reporter, at 10 µM, stronger effect = higher value
[8] = TLR3 IRF3 reporter activation blockers – cell-based, poly I:C stimulus, luciferase, 10K MLSCN set, primary screen (AID 602277); details: HEK293-TLR3 RL24 IRF3 luciferase reporter, at 10 µM, stronger effect = higher value

Alpha-2C adrenergic receptor (Homo sapiens), sequence (P18825 whole entry, looked up): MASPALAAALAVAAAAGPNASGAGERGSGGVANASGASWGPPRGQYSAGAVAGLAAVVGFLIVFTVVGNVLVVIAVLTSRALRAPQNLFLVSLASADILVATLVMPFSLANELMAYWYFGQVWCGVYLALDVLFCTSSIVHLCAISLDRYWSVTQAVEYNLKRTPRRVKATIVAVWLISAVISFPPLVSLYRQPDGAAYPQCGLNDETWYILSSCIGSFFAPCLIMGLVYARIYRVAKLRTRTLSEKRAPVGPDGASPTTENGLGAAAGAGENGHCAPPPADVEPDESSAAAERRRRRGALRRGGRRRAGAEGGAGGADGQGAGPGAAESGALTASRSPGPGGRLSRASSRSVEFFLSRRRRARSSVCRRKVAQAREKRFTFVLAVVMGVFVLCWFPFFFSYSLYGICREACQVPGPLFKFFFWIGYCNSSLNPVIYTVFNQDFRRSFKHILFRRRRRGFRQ
Voltage-gated potassium channel subunit beta-2 (Rattus norvegicus), sequence (P62483 whole entry, looked up): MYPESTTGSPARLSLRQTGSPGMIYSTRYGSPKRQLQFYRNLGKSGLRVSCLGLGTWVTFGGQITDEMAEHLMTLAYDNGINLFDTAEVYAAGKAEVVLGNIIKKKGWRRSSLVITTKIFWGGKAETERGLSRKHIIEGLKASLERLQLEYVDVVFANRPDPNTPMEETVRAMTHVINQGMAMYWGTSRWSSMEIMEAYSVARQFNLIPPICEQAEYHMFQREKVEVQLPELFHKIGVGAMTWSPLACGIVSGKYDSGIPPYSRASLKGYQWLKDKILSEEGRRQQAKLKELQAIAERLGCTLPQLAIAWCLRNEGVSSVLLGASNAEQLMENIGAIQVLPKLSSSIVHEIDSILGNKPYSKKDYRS

| Structure (SMILES) | cell count [1] | inhibition [1] | inhibition of aggregation [2] | nuclei count [2] [%] | inhibition [3] | nuclei count [3] [%] | fluorescence slope [4] | NADPH fluorescence slope [5] | slope [6] | inhibition [7] | inhibition [8] |
| --- | --- | --- | --- | --- | --- | --- | --- | --- | --- | --- | --- |
| CC(C)C(C(=O)Nc1ccc2c(c1)OCCO2)N1C(=O)c2ccccc2C1=O (stereo not drawn) | 552 | -4.3% (inactive) | 7% (inactive) | 104 | -63.7% (inactive) | 147 | -0.3 (inactive) | 1.8e-07 (inactive) | 0.00511 (inactive) | 2.16% (inactive) | 12.8% (inactive) |
| CCOC(=O)N1CCC(NC(=O)C2CCN(S(=O)(=O)c3cccc4cccnc34)CC2)CC1 | 595 | 1.8% (inactive) | -71.5% (inactive) | 11.3 | 9.6% (inactive) | 107 | -0.558 (inactive) | -2.8e-05 (inactive) | 0.00729 (inactive) | 12% (inactive) | 35.6% (inactive) |
| COCCN(CCOC)S(=O)(=O)c1ccc(C(=O)Nc2nnc(C3CC3)o2)cc1 | 390 | -0.2% (inactive) | 0% (inactive) | 102 | 44.1% (inactive) | 100 | -0.484 (inactive) | -3.8e-05 (inactive) | 0.00677 (inactive) | 16.9% (inactive) | 24.5% (inactive) |
| CC1CN(Cc2nc3c(c(=O)[nH]c(=O)n3C)n2CC(N)=O)CC(C)O1 (stereo not drawn) | 780 | -7.4% (inactive) | -1.9% (inactive) | 112 | -33% (inactive) | 111 | -0.567 (inactive) | -3.9e-05 (inactive) | 0.00597 (inactive) | 12.8% (inactive) | 20.4% (inactive) |
| O=C(c1ccc(Br)o1)N(c1ccc(Br)cc1)C1C=CS(=O)(=O)C1 (stereo not drawn) | 553 | -21.1% (inactive) | 4.2% (inactive) | 108 | -74.4% (inactive) | 121 | -0.377 (inactive) | 3.2e-05 (inactive) | 0.00592 (inactive) | -8.65% (inactive) | -3.46% (inactive) |
| CCN(CCNC(=O)CS(=O)(=O)Cc1nc(-c2cccc(OC)c2)oc1C)c1ccccc1 | 644 | -27.6% (inactive) | -16.4% (inactive) | 121 | -37.8% (inactive) | 107 | -0.53 (inactive) | -4e-05 (inactive) | 0.00529 (inactive) | 13.7% (inactive) | 20.1% (inactive) |
| O=C1c2ccccc2C(Nc2ccc(F)c(Cl)c2)N1Cc1ccco1 (stereo not drawn) | 778 | -11.6% (inactive) | -4.9% (inactive) | 110 | -37.8% (inactive) | 105 | -0.442 (inactive) | -5.5e-05 (inactive) | 0.0049 (inactive) | 5.4% (inactive) | 26.8% (inactive) |
| O=C(Nc1ccccc1N1CCN(c2ccc(F)cc2)CC1)c1ccccc1 | 423 | 7.6% (inactive) | -1% (inactive) | 104 | -122% (inactive) | 134 | -0.44 (inactive) | -3.4e-05 (inactive) | 0.00515 (inactive) | 14% (inactive) | 21.1% (inactive) |
| Cc1ccc(C(C(=O)NC(C)(C)C)N(C(=O)c2csnn2)c2cccc(F)c2)o1 (stereo not drawn) | 357 | 4.3% (inactive) | 7.8% (inactive) | 93.7 | -33.5% (inactive) | 81.8 | -0.492 (inactive) | 8.2e-06 (inactive) | 0.00622 (inactive) | 8.19% (inactive) | 20.7% (inactive) |
| O=C(NCC(c1cccnc1)N1CCOCC1)c1ccco1 (stereo not drawn) | 453 | 2.4% (inactive) | -3.5% (inactive) | 100 | -42.3% (inactive) | 129 | -0.336 (inactive) | 3.2e-06 (inactive) | 0.00285 (inactive) | 15.9% (inactive) | 31% (inactive) |
| CCOC(=O)c1ccccc1NC(=O)c1cccnc1 | 381 | 5.5% (inactive) | -28.4% (inactive) | 117 | -167% (inactive) | 135 | -0.504 (inactive) | 2.4e-05 (inactive) | 0.00744 (inactive) | -0.374% (inactive) | 10.8% (inactive) |
| CC1(C)CC(=O)C(C=Nc2ccc3c(c2)OCO3)=C(O)C1 | 329 | 1% (inactive) | 12.6% (inactive) | 104 | -252% (inactive) | 86.4 | -0.435 (inactive) | -6.8e-05 (inactive) | 0.00387 (inactive) | -6.77% (inactive) | -5.98% (inactive) |
| Cc1cc(C)nc(N2CCC(C(=O)NC3CCCCCC3)CC2)n1 | 502 | -11.2% (inactive) | 25.2% (inactive) | 93.6 | 19.9% (inactive) | 90.5 | -0.508 (inactive) | 6.6e-06 (inactive) | 0.00535 (inactive) | 16.4% (inactive) | 16.2% (inactive) |
| CCOc1ccc(N2CC(C(=O)NCCc3ccc(OC)c(OC)c3)CC2=O)cc1 (stereo not drawn) | 458 | -3.8% (inactive) | -9.6% (inactive) | 112 | -59.3% (inactive) | 163 | -0.456 (inactive) | -3.5e-05 (inactive) | 0.00548 (inactive) | 20.4% (inactive) | 25.1% (inactive) |
| O=C(CCCCn1c(=O)c2ccccc2n(Cc2ccc(Cl)cc2)c1=O)NCc1ccco1 | 613 | -7.3% (inactive) | -8.5% (inactive) | 81.8 | -95.8% (inactive) | 110 | -0.466 (inactive) | -1.3e-05 (inactive) | 0.00636 (inactive) | 45.2% (inactive) | 33.2% (inactive) |
| Cc1ccc(C(=O)Nc2ccc(Cl)cn2)cc1S(=O)(=O)N1CCOCC1 | 568 | -10.1% (inactive) | -0.1% (inactive) | 112 | -12.7% (inactive) | 102 | -0.503 (inactive) | 9.5e-06 (inactive) | 0.00409 (inactive) | -6.64% (inactive) | -36% (inactive) |
| O=C(COC(=O)c1ccccc1O)Nc1ccc(OC(F)F)cc1 | 674 | 5.1% (inactive) | -8.4% (inactive) | 103 | -64.8% (inactive) | 136 | -0.543 (inactive) | 7.7e-06 (inactive) | 0.00583 (inactive) | -13.8% (inactive) | -42.2% (inactive) |
| O=C(NCCCN1CCCC1=O)c1ccc2c(c1)NC(=O)C(N1CCOCC1)S2 (stereo not drawn) | 431 | 7.4% (inactive) | -20.6% (inactive) | 114 | -21.8% (inactive) | 116 | -0.615 (inactive) | -3.9e-05 (inactive) | 0.00374 (inactive) | 6.23% (inactive) | 15% (inactive) |
| CC1CCCN(C(=O)CN2C(=O)c3ccccc3C2=O)C1 (stereo not drawn) | 432 | 4.9% (inactive) | 15.5% (inactive) | 136 | -27.3% (inactive) | 102 | -0.272 (inactive) | -3.7e-05 (inactive) | 0.00658 (inactive) | 14.5% (inactive) | 20.6% (inactive) |
| N#Cc1nc(-c2ccco2)oc1NCCc1ccccc1 | 686 | -7.5% (inactive) | -10.1% (inactive) | 88.8 | -3% (inactive) | 107 | -0.463 (inactive) | -4.3e-05 (inactive) | 0.0039 (inactive) | -33.8% (inactive) | -56.1% (inactive) |
| Cc1nnc(SCc2ccccc2)n1N | 465 | 2.9% (inactive) | -11.7% (inactive) | 101 | -16.8% (inactive) | 119 | -0.494 (inactive) | -4.1e-05 (inactive) | 0.00525 (inactive) | 16.3% (inactive) | 16.6% (inactive) |
| CCOC(=O)C1=C(C)N=c2s/c(=C\c3cccn3C)c(=O)n2C1c1cccc(OC)c1OC (stereo not drawn) | 342 | 4.5% (inactive) | 0.2% (inactive) | 98.8 | -38% (inactive) | 102 | -0.419 (inactive) | -8.6e-05 (inactive) | 0.0038 (inactive) | 15.4% (inactive) | 25.1% (inactive) |
| CC(=O)OC1c2ccccc2C(=O)N1Cc1ccccc1Cl (stereo not drawn) | 468 | -2.8% (inactive) | 34% (inactive) | 61 | -13.3% (inactive) | 106 | -0.552 (inactive) | -4.6e-05 (inactive) | 0.00651 (inactive) | 4.84% (inactive) | 27.6% (inactive) |
| COc1cccc(N2CCN(CC(=O)Nc3nnc(-c4ccccc4)s3)CC2)c1 | 417 | 0.2% (inactive) | 2.3% (inactive) | 105 | -120% (inactive) | 118 | -0.472 (inactive) | 8.2e-07 (inactive) | 0.00594 (inactive) | 16% (inactive) | 22% (inactive) |
| CN(C)c1ccc(/C=C/c2ccncc2)cc1 | 311 | -5.5% (inactive) | 22.3% (inactive) | 83.5 | -76.4% (inactive) | 87.8 | -0.382 (inactive) | 1.7e-05 (inactive) | 0.00338 (inactive) | -62.5% (inactive) | -181% (inactive) |
| Cc1ccc(NC(=O)c2cc(-c3ccc(C)o3)nc3ccccc23)nc1 | 414 | 6.3% (inactive) | -7.9% (inactive) | 113 | 21.6% (inactive) | 106 | -0.12 (active) | 9.6e-06 (inactive) | 0.00591 (inactive) | -2.84% (inactive) | -17% (inactive) |
| COc1ccc(NC(=O)Nc2ccc(C)cc2OC(F)F)cc1OC | 335 | -6.5% (inactive) | 6.2% (inactive) | 91.2 | -38.2% (inactive) | 94.2 | -0.422 (inactive) | -5.1e-05 (inactive) | 0.00406 (inactive) | 1.59% (inactive) | -6.11% (inactive) |
| COc1ccc(-n2ncc3c(N4CCC(C)CC4)ncnc32)cc1 | 575 | -1.3% (inactive) | 17.5% (inactive) | 121 | -10.8% (inactive) | 110 | -0.572 (inactive) | -5e-05 (inactive) | 0.00789 (inactive) | 9.66% (inactive) | -67.2% (inactive) |
